In the supplement of paper PMC10412459:

Tested on: K562 SF3B1 K700E vs K562 SF3B1 WT
Experiment: surviving fraction ratio K562 SF3B1 K700E / K562 SF3B1 WT (each relative to DMSO); higher = less selective killing of SF3B1 K700E cells
Conditions: 5 days
How it was run: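 Isogenic K562 cells carrying an engineered SF3B1 hotspot allele and matched SF3B1 wild-type cells were screened against an in-house 80-compound library in 384-well plates. Plates were seeded at 250 cells per well, and compounds were added 24 h later at 0.5, 1, 5, 10, 50, 100, 500 and 1,000 nM, with continuous culture for 5 d. Viability was read by CellTiter-Glo. The value is the mutant-to-wild-type ratio of surviving fractions, each normalised to DMSO.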

Row | SMILES | surviving fraction ratio K562 SF3B1 K700E / K562 SF3B1 WT (0.5nM) | surviving fraction ratio K562 SF3B1 K700E / K562 SF3B1 WT (1nM) | surviving fraction ratio K562 SF3B1 K700E / K562 SF3B1 WT (5nM) | surviving fraction ratio K562 SF3B1 K700E / K562 SF3B1 WT (10nM) | surviving fraction ratio K562 SF3B1 K700E / K562 SF3B1 WT (50nM) | surviving fraction ratio K562 SF3B1 K700E / K562 SF3B1 WT (100nM) | surviving fraction ratio K562 SF3B1 K700E / K562 SF3B1 WT (500nM) | surviving fraction ratio K562 SF3B1 K700E / K562 SF3B1 WT (1000nM)
1 | Cc1ccc(NC(=O)c2ccc(CN3CCN(C)CC3)cc2)cc1Nc1nccc(-c2cccnc2)n1 [imatinibmesylate] | 0.696 | 0.74 | 0.733 | 0.692 | 0.55 | 0.617 | 1.5 | 1.1
2 | NS(=O)(=O)OC[C@@H]1C[C@@H](n2ccc3c(N[C@H]4CCc5ccccc54)ncnc32)C[C@@H]1O | 0.743 | 0.708 | 0.772 | 0.687 | 0.74 | 1.51 | 1.22 | 1.07
3 | C[C@@H](Oc1cc(-c2cnn(C3CCNCC3)c2)cnc1N)c1c(Cl)ccc(F)c1Cl | 0.965 | 1.06 | 0.847 | 0.861 | 0.652 | 0.542 | 1.17 | 1.06
4 | COc1ccc(C2=N[C@@H](c3ccc(Cl)cc3)[C@@H](c3ccc(Cl)cc3)N2C(=O)N2CCNC(=O)C2)c(OC(C)C)c1 [Nutlin3] | 1 | 0.984 | 0.843 | 0.873 | 0.861 | 0.781 | 0.767 | 0.894
5 | CS(=O)(=O)c1ccc(C(=O)Nc2ccc(Cl)c(-c3ccccn3)c2)c(Cl)c1 | 1.07 | 0.954 | 0.96 | 0.872 | 1 | 0.969 | 1.01 | 1.07
6 | Cn1nnc2c(C(N)=O)ncn2c1=O [temozolomide] | 0.816 | 0.823 | 0.844 | 0.765 | 0.88 | 0.843 | 0.714 | 0.794
7 | Nc1ncn([C@H]2C[C@H](O)[C@@H](CO)O2)c(=O)n1 [decitabine] | 0.733 | 0.724 | 0.773 | 0.665 | 0.964 | 0.894 | 1.13 | 1.36
8 | COCC[n+]1c2c(n(Cc3cnccn3)c1C)C(=O)c1ccccc1C2=O | 0.819 | 0.805 | 1.33 | 1.8 | 1.14 | 0.899 | 0.84 | 0.809
9 | CCCCCCCCCCCCCCCC(=O)Nc1ccn([C@@H]2O[C@H](CO)[C@@H](O)[C@@H]2C#N)c(=O)n1 [sapacitabine] |  | 0.911 |  | 1.11 |  | 0.745 |  | 1.78
10 | O=C(c1cc(Cc2n[nH]c(=O)c3ccccc23)ccc1F)N1CCN(C(=O)C2CC2)CC1 [olaparib] | 0.978 | 0.979 | 0.926 | 0.839 | 0.947 | 1.02 | 1.1 | 0.871
11 | Cn1ncnc1[C@H]1c2n[nH]c(=O)c3cc(F)cc(c23)N[C@@H]1c1ccc(F)cc1 [talazoparib] | 0.824 | 0.778 | 0.775 | 0.743 | 0.552 | 0.571 | 0.794 | 
12 | C[C@]1(O)C[C@@H](c2nc(-c3ccc4ccc(-c5ccccc5)nc4c3)c3c(N)nccn32)C1 | 0.876 | 0.823 | 0.862 | 0.829 | 0.861 | 0.795 | 0.804 | 0.873
13 | CCC1=C[C@@H]2CN(C1)Cc1c([nH]c3ccccc13)[C@@](C(=O)OC)(c1cc3c(cc1OC)N(C)[C@H]1[C@@](O)(C(=O)OC)[C@H](OC(C)=O)[C@]4(CC)C=CCN5CC[C@]31[C@@H]54)C2 [vinorelbine] | 1.02 | 0.921 | 0.475 | 0.385 | 1.53 | 1.9 | 1.97 | 1.89
